Test [1] in a line: small molecules captured by biotinylated probe aFSTL3 – biochemical, small-molecule microarray, fluorescence 635/667, stem cell growth factor project, primary screen (AID 1064).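 Note: measures binding of the biotinylated anti-FSTL3 antibody to printed compounds.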 As to conditions: higher = more signal.
Test [2] in a line: binders from COS7 lysate, DM2A8 probe, primary screen, torsin A project, cell lysate, small-molecule microarray, fluorescence 635/667 (AID 1065). The following applies: higher = more signal, COS7 lysate expressing mutant human TOR1A.
A short description of test [3]: small molecules captured by biotinylated probe aFGF2 – biochemical, small-molecule microarray, fluorescence 635/667, stem cell growth factor project, primary screen (AID 1067).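 Note: measures binding of biotinylated aFGF2 protein to printed compounds on slides; z-score merges feature fluorescence and signal-to-noise across triplicate slides.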 The following applies: higher = more signal.
Test [4] in a line: small molecules captured by biotinylated probe aFGF10 – biochemical, small-molecule microarray, fluorescence 635/667, stem cell growth factor project, primary screen (AID 1071).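 Note: score merges 667 nm spot intensity and signal to noise from triplicate slides.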 As to conditions: higher = more signal.
Test [5] has as its target Neurogenic locus notch homolog protein 2 (Homo sapiens) (UniProt Q04721). The test can be described thus: small molecules binding Notch2 protein – biochemical, small-molecule microarray, 635 nm fluorescence, stem cell growth factors, primary screen (AID 1073). The following applies: higher = more signal.
The target of test [6] is Pro-neuregulin-1, membrane-bound isoform (Homo sapiens) (UniProt Q02297). Briefly: small molecules binding neuregulin-1 protein – biochemical, small-molecule microarray, fluorescence 635/667, psychiatric disease protein project, primary screen (AID 1075).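 Note: score combines 667 nm spot fluorescence with signal to noise.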 The following applies: NRG1 binding, 635 nm fluorescence, higher = more signal.
Chain of Pro-neuregulin-1, membrane-bound isoform (Homo sapiens) (Q02297 whole entry, looked up, the tested form may be a part, canonical isoform): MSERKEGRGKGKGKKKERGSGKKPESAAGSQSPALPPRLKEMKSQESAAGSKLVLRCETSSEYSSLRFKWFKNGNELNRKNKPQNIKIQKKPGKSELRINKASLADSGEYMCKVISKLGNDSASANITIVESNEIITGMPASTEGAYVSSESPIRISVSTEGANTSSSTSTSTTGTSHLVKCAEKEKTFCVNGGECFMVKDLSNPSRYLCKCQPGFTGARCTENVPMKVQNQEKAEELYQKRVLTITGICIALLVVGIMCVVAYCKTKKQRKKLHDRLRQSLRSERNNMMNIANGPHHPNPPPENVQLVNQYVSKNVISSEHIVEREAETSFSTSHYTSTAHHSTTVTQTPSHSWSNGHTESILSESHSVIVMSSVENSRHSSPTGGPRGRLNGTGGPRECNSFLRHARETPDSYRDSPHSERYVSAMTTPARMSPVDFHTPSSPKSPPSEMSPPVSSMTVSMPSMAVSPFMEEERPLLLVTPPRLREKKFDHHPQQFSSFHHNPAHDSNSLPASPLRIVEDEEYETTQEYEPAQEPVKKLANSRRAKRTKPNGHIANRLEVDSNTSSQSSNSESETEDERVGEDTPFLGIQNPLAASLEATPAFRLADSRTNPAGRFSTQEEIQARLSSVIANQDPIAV
The test system of test [7] is Neuregulin-1 EGF-like domain. The test can be described thus: small molecules binding NRG1 EGF domain – biochemical, small-molecule microarray, 635 nm fluorescence, primary screen (AID 1081).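 Note: binding of the protein to compounds printed on small-molecule microarray slides.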 The following applies: higher = more signal.
Test [8] in a line: FRG1 expression reporter modulators in myotubes – cell-based, C2C12 myotubes, firefly/Renilla luciferase, luminescence, FRG1 inhibition for FSHD, primary screen (AID 1084). The following applies: FRG1 promoter luciferase, higher = more signal, called active from +8 up or from −8 down.
Test [9] can be described thus: small molecules captured by biotinylated probe aFST – biochemical, small-molecule microarray, fluorescence 635/667, stem cell growth factor project, primary screen (AID 1086).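 Note: score merges 667 nm fluorescence with signal-to-noise of each printed compound spot.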 As to conditions: higher = more signal.
Test [10] is described as follows: binders of probe aHhip on microarray, primary screen, stem cell growth factor project, biochemical, small-molecule microarray, fluorescence 635/667 (AID 1087).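 Note: score merges spot fluorescence at 667nm with spot signal to noise ratio.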 As to conditions: higher = more signal.
Test [11] has as its system PRMT1 (protein arginine N-methyltransferase 1). The test can be described thus: small molecules binding arginine methyltransferase PRMT1 – biochemical, small-molecule microarray, 635 nm fluorescence, primary screen (AID 1088).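 Note: binding of Prmt1 protein to compounds spotted on small-molecule microarray slides.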 The following applies: higher = more signal.
Test [12] is described as follows: growth effects on S. cerevisiae YJM789 – YJM789 clinical isolate, OD600, 24 h, basal, primary screen (AID 1089).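 Note: growth of clinical yeast isolate S. cerevisiae YJM 789 seeded 1000 cells per well; test concentration not given here.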 The following applies: higher = more signal, called active from +8 up or from −8 down.
Test [13] is described as follows: S. pombe growth modifiers, basal conditions – strain 972, OD600, 24 h, no modulator, primary screen (AID 1090).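 Note: basal condition with compound alone and no growth modifier present; test concentration not given here.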 The following applies: S. pombe 972 growth, higher = more signal, called active from +8 up or from −8 down.
The nature of test [14]: budding yeast growth modifiers under rapamycin – strain BY4716, OD600, 96 h, primary screen (AID 1091). Note: test concentration not given here. The following applies: S. cerevisiae BY4716 + rapamycin, higher = more signal, called active from +8 up or from −8 down.
Test [15] addresses Torsin-1A-interacting protein 2 (Homo sapiens) (UniProt Q8NFQ8). Briefly: small molecules binding lysate-expressed LULL1 – cell lysate, human LULL1 lysate, 635/667 nm fluorescence, primary screen (AID 1092).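 Note: probe is lysate of COS7 cells overexpressing human LULL1; score merges per-feature 667 nm fluorescence with signal-to-noise.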 As to conditions: small-molecule microarray, hLULL1 lysate binding, 635 nm fluorescence; higher = more signal.
Test [16] in a line: optical density change of DRC41 E. coli – strain DRC41, OD650, 24 h, E. coli filamentation project, primary screen (AID 1093).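 Note: MC1000 strain lacking acrAB efflux and sulA so SOS filamentation is blocked; test concentration not given here.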 The following applies: E. coli DRC41 growth, higher = more signal, called active from +8 up or from −8 down.
A short description of test [17]: probe aLefty2 binding to arrayed compounds – biochemical, biotinylated probe, 635/667 nm fluorescence, primary screen (AID 1094).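 Note: score merges spot fluorescence near 667 nm with spot signal-to-noise ratio.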 The following applies: small-molecule microarray, higher = more signal.
Test [18] concerns Noggin (protein binding on small-molecule microarray). The test can be described thus: small molecules binding Noggin protein – biochemical, 635/667 nm fluorescence, primary screen (AID 1095).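 Note: score merges 667 nm feature fluorescence with signal to noise over triplicate slides.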 As to conditions: 635 nm fluorescence, higher = more signal.
The target of test [19] is Neurogenic locus notch homolog protein 3 (Homo sapiens) (UniProt Q9UM47). The test can be described thus: small molecules binding NOTCH3 protein – biochemical, 635/667 nm fluorescence, primary screen (AID 1096). The following applies: small-molecule microarray, 635 nm fluorescence, higher = more signal.
Chain of Neurogenic locus notch homolog protein 3 (Homo sapiens) (Q9UM47 whole entry, looked up): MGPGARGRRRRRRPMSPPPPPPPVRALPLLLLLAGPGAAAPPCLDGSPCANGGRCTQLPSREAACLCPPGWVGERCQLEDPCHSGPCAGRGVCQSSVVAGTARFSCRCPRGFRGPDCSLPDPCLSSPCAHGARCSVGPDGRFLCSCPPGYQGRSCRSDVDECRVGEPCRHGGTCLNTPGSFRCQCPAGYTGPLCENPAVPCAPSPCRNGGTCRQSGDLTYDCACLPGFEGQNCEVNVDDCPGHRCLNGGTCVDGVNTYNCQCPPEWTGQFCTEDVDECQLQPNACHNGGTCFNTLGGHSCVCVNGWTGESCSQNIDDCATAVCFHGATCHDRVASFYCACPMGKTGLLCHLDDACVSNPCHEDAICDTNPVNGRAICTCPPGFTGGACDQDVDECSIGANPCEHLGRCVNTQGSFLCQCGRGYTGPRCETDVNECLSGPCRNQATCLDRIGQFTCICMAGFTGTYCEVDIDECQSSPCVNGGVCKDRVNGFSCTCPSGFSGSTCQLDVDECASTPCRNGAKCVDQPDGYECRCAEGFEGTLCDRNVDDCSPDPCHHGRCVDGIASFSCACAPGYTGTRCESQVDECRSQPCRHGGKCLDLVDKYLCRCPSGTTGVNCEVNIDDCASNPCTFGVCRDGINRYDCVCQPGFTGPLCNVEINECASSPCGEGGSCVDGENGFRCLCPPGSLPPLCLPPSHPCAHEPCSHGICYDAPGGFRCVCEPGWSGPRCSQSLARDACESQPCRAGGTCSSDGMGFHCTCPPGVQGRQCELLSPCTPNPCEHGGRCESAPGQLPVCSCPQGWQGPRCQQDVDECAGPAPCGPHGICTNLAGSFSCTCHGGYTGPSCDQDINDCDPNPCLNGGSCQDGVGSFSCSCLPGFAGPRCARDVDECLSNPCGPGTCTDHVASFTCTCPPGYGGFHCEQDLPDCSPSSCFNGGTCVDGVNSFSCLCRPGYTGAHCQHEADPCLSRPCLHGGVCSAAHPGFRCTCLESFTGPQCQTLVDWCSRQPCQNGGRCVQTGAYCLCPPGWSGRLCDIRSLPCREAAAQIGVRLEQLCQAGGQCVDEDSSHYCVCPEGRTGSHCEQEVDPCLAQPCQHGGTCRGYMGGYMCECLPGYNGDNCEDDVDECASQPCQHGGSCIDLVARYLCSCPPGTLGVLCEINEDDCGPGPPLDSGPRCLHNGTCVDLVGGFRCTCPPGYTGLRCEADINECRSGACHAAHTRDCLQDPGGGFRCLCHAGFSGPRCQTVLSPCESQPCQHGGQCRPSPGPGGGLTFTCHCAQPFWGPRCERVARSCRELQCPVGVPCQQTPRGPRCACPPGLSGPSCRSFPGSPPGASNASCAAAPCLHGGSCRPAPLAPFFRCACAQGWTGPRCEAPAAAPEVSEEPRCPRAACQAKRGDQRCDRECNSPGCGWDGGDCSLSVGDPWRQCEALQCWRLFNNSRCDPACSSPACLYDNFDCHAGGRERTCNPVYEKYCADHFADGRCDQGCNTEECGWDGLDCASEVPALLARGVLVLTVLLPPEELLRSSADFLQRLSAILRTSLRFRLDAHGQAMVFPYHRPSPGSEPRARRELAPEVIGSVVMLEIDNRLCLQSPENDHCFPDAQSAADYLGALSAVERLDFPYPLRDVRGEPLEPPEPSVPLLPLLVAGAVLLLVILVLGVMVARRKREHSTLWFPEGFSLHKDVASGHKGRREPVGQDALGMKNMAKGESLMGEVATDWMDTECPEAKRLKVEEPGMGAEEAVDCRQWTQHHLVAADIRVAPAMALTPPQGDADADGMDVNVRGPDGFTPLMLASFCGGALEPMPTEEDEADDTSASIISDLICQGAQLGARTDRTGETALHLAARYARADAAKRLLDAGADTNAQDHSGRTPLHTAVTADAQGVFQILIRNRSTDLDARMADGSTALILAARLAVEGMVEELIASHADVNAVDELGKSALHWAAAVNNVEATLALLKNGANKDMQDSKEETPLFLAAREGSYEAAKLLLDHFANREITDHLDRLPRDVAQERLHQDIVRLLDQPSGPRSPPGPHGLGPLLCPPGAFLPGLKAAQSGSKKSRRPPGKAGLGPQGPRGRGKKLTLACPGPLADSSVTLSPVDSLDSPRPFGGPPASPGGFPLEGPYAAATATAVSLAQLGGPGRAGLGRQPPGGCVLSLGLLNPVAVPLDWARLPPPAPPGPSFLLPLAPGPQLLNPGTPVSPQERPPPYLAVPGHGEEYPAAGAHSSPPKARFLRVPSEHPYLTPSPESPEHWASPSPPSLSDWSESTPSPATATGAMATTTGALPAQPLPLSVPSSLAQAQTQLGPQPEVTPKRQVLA
A short description of test [20]: probe aEGFR binding to arrayed compounds – biochemical, biotinylated probe, 635/667 nm fluorescence, primary screen (AID 1097).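 Note: probe is a biotinylated anti-EGFR antibody binding compounds printed on slides; score combines fluorescence near 667 nm and signal to noise of each spot.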 As to conditions: small-molecule microarray, higher = more signal.

Data on 9 compounds can be found in PubChem BioAssay.

Activity calls are given as the source filed them.

Chain of Torsin-1A-interacting protein 2 (Homo sapiens) (Q8NFQ8 whole entry, looked up): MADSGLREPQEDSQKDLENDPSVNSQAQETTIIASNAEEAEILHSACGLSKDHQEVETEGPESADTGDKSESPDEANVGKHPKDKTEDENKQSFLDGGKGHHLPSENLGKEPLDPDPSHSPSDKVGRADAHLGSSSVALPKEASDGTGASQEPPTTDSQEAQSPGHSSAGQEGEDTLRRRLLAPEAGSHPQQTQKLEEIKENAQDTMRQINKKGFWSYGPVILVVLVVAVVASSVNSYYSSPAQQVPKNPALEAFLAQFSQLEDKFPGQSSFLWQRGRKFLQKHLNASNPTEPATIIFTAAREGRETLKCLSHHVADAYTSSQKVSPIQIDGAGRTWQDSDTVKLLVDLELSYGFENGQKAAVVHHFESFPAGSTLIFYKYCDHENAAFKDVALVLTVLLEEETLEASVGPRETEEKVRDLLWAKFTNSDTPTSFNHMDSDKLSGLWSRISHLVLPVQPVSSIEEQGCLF

`CC(C)[Si]1(C(C)C)O[C@@H](c2ccccc2)c2cc(-c3ccc(-c4ccc(Cl)c(Cl)c4)o3)nc(-c3ccccc3)c21`: the composite z-score in [1] is -0.104; in test [2], 0.291; in test [3], -0.0953; in test [4], -0.0933; in test [5], -0.0802; in [6], 0.398. Also, the composite z-score is -0.39 in [7]; 0.0481 in [9]; -0.0645 in test [10]; 0.985 in test [11]; 1.22 in [15]; -0.0809 in test [17]. Besides, the composite z-score is -0.262 in test [18], 0.123 in test [19] and -0.108 in test [20]. For the same compound, the z-score was 0.97 (inactive) in [8]; -0.585 (inactive) in [12]; -0.764 (inactive) in test [13]; 0.167 (inactive) in test [14]; -1.22 (inactive) in [16].
With `CC(C)NC(=O)[C@@]1(c2ccc([N+](=O)[O-])cc2)CC(=O)N(C2CCCCC2)[C@@H]1c1ccc(CO)cc1I`, the composite z-score is 1.12 in [1]; 0.586 in [2]; -0.0548 in test [3]; -0.0891 in test [4]; -0.0016 in [5]; 0.662 in [6]. Besides, the composite z-score in [7] turned out to be 1.12; in test [9], 0.178; in test [10] it was 0.426; in [11], 1.03; in test [15], 2.33; in test [17], 0.134. The composite z-score in [18] is -0.941; in test [19], -0.0996; in test [20], -0.0185. Besides, the z-score is 0.286 (inactive) in [8]; 0.719 (inactive) in test [12]; 0.475 (inactive) in test [13]; 2.6 (inactive) in [14]; 1.21 (inactive) in test [16].
`[N-]=[N+]=Nc1ccccc1[C@H]1OC(c2ccc(OCCCO)cc2)=N[C@@]1(CCS(=O)(=O)c1ccccc1)C(N)=O`: the composite z-score is 1.5 in [1]; 0.449 in test [2]; 0.0797 in test [3]; 1.07 in test [4]; 0.742 in [5]; 0.9 in [6]. Moreover, the composite z-score worked out at 1.34 in test [7]; 1.04 in [9]; 0.111 in test [10]; 1.01 in test [11]; 2.56 in test [15]; 0.24 in test [17]. Besides, the composite z-score was -0.194 in test [18], 0.42 in test [19] and 0.401 in test [20]. The z-score in test [8] is 3.44 (inactive); in test [12], -0.268 (inactive); in [13] it was -2.33 (inactive); in test [14] it was 0.372 (inactive); in [16], 1.36 (inactive).
With `O=C1C[C@@](C(=O)NC2CC2)(c2ccc([N+](=O)[O-])cc2)[C@@H](c2ccc(CO)cc2I)N1C1CCCCC1`, the composite z-score in test [1] is -0.407; in test [2] it was 0.722; in test [3], 0.0043; in test [4] it was 0.496; in [5], 0.677; in [6] it was 1.04. Further, the composite z-score in test [7] is 1.34; in test [9], 0.419; in [10], 0.075; in test [11] it was 1.53; in [15], 2.82; in test [17] it was -0.05. The composite z-score in test [18] was 1.25; in test [19], 1.07; in [20], -0.0828. Also, the z-score in test [8] is -0.165 (inactive); in [12], -0.457 (inactive); in [13], -0.173 (inactive); in test [14] it was 1.45 (inactive); in test [16] it was 0.233 (inactive).
On to `C=C[C@@H](COC(=O)OC(C)(C)C)N(Cc1ccc(OC)cc1)S(=O)(=O)c1ccc(Br)cc1`, for which the composite z-score in test [1] is -0.492; in test [2], 0.544; in test [3] it was -0.0598; in test [4] it was 0.0626; in test [5], 0.779; in [6], 0.142. Besides, the composite z-score in test [7] was 0.8; in test [9], 0.481; in test [10], 0.0505; in test [11], 0.345; in test [15] it was 0.269; in test [17], 0.047. Moreover, the composite z-score is 1.07 in [18], 1.12 in test [19] and -0.0088 in test [20]. The z-score was -2.35 (inactive) in test [8]; -0.374 (inactive) in test [12]; -0.521 (inactive) in test [13]; -0.555 (inactive) in [14]; -0.701 (inactive) in test [16].
Regarding `COc1ccc(-c2cc3c(c(-c4ccc(Oc5ccccc5)cc4)n2)[Si](C(C)C)(C(C)C)OC3)cn1`, the composite z-score was -0.264 in test [1]; -0.65 in test [2]; -0.163 in [3]; 0.0106 in [4]; 0.358 in test [5]; -0.264 in [6]. Also, the composite z-score in test [7] was -0.502; in [9] it was 0.406; in test [10] it was -0.0994; in test [11], 0.483; in [15] it was -0.166; in test [17], -0.119. Further, the results for the composite z-score in [18], in [19] and in [20] were 0.503, 0.342 and -0.26, respectively. Moreover, the z-score in [8] is -0.211 (inactive); in test [12], 1.32 (inactive); in [13], 0.955 (inactive); in test [14], 1.88 (inactive); in [16] it was -0.984 (inactive).
For `Oc1ccc2cc[n+](Cc3sc4ccccc4c3Cl)cc2c1`, the composite z-score in [1] is 0.997; in test [2], -0.466; in test [3], -0.0976; in test [4] it was -0.299; in test [5], -0.308; in [6], -0.159. For the same compound, the composite z-score in test [7] worked out at 1.64; in [9], 0.031; in test [10] it was 0.16; in test [11], 0.599; in test [15], 3.37; in test [17] it was 0.217. The composite z-score in [18] was 0.311; in test [19], 0.207; in test [20] it was -0.0409. Moreover, the z-score in [8] was 1.7 (inactive); in [12], 0.0335 (inactive); in [13] it was -1.43 (inactive); in [14] it was 2.3 (inactive); in test [16], -1.82 (inactive).
For the compound `C=C(/C(=C/C[C@H](OC(C)=O)c1ccc(CO)o1)c1cc(C(=O)OC)ccc1OC)C(C)C`, the composite z-score in test [1] is -0.0849; in test [2], -0.442; in [3] it was -0.0637; in [4], 0.597; in test [5], 0.102; in test [6], -0.306. Further, the composite z-score in [7] is 0.53; in test [9] it was 0.031; in test [10] it was 0.119; in [11], 0.57; in [15], 0.381; in test [17] it was -0.0485. Besides, the values for the composite z-score in [18], in [19] and in [20] were 0.58, 0.368 and -0.0206, respectively. For the same compound, the z-score in test [8] was -0.601 (inactive); in test [12], 1.02 (inactive); in test [13], -0.967 (inactive); in [14], 0.0168 (inactive); in test [16] it was 0.865 (inactive).
As for `C=CCOC(=O)[C@H]1[C@@H]2C(=O)O[C@@H](c3ccccc3)[C@@H](c3ccccc3)N2[C@@H](c2ccc(OCCOC(=O)[C@H]3C[C@H]4C(=O)N[C@@H](CCCCNC(C)=O)C(=O)N4[C@H]3c3cccc(OCCO)c3)cc2)[C@]12C(=O)Nc1ccccc12`, the composite z-score is -0.0212 in test [1]; 1 in [2]; -0.0723 in test [3]; 0.732 in test [4]; 0.279 in test [5]; 0.786 in test [6]. Besides, the composite z-score in test [7] was 1.11; in test [9], -0.047; in test [10] it was -0.0994; in test [11] it was 1.55; in test [15], 3.05; in test [17], -0.0865. The composite z-score was 0.664 in test [18], 0.879 in [19] and -0.0996 in test [20]. For the same compound, the z-score was 1.12 (inactive) in [8]; 0.17 (inactive) in [12]; 1.11 (inactive) in [13]; 2.59 (inactive) in [14]; 0.272 (inactive) in test [16].
